# Screening results: PubChem BioAssay, Columbia University Molecular Screening Center
# VCAM1 TNFa pot = potentiators of TNFa-induced VCAM1 expression, primary screen, imaging, HUVEC, TNFa stimulus, immunofluorescence; 0.19% of 93,000 active; HUVEC TNFa-stimulated VCAM-1 immunofluorescence, high-content imaging; scaled per plate to unstimulated/TNFa-only wells; AID 808, 2007; activation, % at 2 µM;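 active means activation above the screen mean plus 3 SD, with well images confirming the hit on visual review, cut at about 28% in these data, passing the limit was not always enough; inconclusive means activation above that limit but images do not confirm it; inactive means activation not above that limit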;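 further: signal is the number of cytoplasmic VCAM-1 stained grains per positive cell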
# VCAM1 pot confirm = potentiators of TNFa-induced VCAM1 expression, confirmation, imaging, HUVEC, triplicate retest; shares compounds with VCAM1 TNFa pot; 230 tested, under 10 active; HUVEC TNFa-stimulated VCAM-1 immunofluorescence imaging; activation, % at 2 µM;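 active means activation above 30% in triplicate retests at 2 µM, then confirmed by visual review of the well images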;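 further: scaled per plate between unstimulated and TNFa-stimulated DMSO control wells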
# Numbers without * were called inactive; u = inconclusive; x = not tested or not shown. Many of the other results were omitted from the sample, so hits are more common in it than they were.
SMILES,VCAM1 TNFa pot,VCAM1 pot confirm
CC(C(=O)NCC1CCCO1)N(C(=O)c1snc(C(N)=O)c1N)c1ccccc1 (stereo not drawn),40.1*,-14.3
CCOc1ccc(OCC)c(S(=O)(=O)N2CCCCC2C)c1 (stereo not drawn),-3.4,x
Cc1ccc(C(C(=O)NC2CCCCC2)N(Cc2ccco2)C(=O)Cc2c[nH]c3ccccc23)o1 (stereo not drawn),4.4,x
CCC1CCCCN1C(=O)CSc1nnc(-c2ccc3c(c2)OCCO3)o1 (stereo not drawn),-7.9,x
Cc1nc2ccccc2n1CCCOc1ccccc1,-61.9,x
CC1CCCC(NC(=O)COC(=O)c2ccc3ccccc3n2)C1C (stereo not drawn),-28.4,x
CCN1CCCC1CNC(=O)Cn1cnc2sc(C)c(S(=O)(=O)N3CCC(C)CC3)c2c1=O (stereo not drawn),48.1*,-1.7
CC(C)(C)C1CCC2(CC1)C(Nc1cccc(C(F)(F)F)c1)=NC(=S)N2CC#N (stereo not drawn),u,-10.0
O=C1Nc2ccccc2C(=O)C1(Cl)Cc1ccccc1 (stereo not drawn),-7.4,x
COCCNC(=O)CSc1nc2ccccc2c(=O)n1CC1CCCO1 (stereo not drawn),9.5,x
CC(C)(C)C(=O)COC(=O)CNC(=O)c1ccc(Oc2ccccc2)cc1,-0.7,x
CCOC(=O)C1=NN(c2ccccc2C)C2=NC(C)=C(C(=O)OC)C(c3cccs3)N12 (stereo not drawn),14.8,x
CCOC(=O)N1CCC(NC(=O)c2ccc(CS(=O)(=O)c3ccc(OC)cc3)o2)CC1,-84.6,x
O=C(Oc1cccc2c(OC(=O)N3CCCC3)cccc12)N1CCCC1,10.8,x
COc1cc(NC(=S)NC(=O)c2ccc(C)cc2C)ccc1NC(=O)c1cccs1,-5.1,x
Cc1c(NC(=O)C(C)Sc2n[nH]c(N)n2)c(=O)n(-c2ccccc2)n1C (stereo not drawn),6.7,x
O=[N+]([O-])c1ccc(NCCNc2ccc(Cl)nn2)cc1,1.8,x
CCN(CC)c1ccc(C2CC(=O)Nc3cc(OC)c(OC)cc32)cc1 (stereo not drawn),-24.0,x
CN1CCN(c2ncccc2S(=O)(=O)N2CCCCC2)CC1,13.6,x
O=C(CCCCCN1C(=O)c2ccccc2C1=O)Nc1nccs1,-50.1,x
CCN(CC)c1ccc2c(c1)OC(N)=C(C#N)C2c1cccnc1 (stereo not drawn),-39.1,x
Cc1ccc(Oc2ncccc2/C=N/OCc2ccc(Cl)c(Cl)c2)cc1,0.5,x
Cc1cc(NCc2ccccn2)ccc1Br,2.9,x
C=CCNc1ncnc2c1[nH]c1ccc(Cl)cc12,-5.9,x
O=C(N1CCOCC1)N1CCN(S(=O)(=O)N2CCOCC2)CC1,21.7,x
SMILES,VCAM1 TNFa pot,VCAM1 pot confirm
O=C(O)CSc1nnc(Cn2cnc3ccccc32)n1CCc1ccccc1,-1.0,x
CC1CCc2nn(CC(=O)Nc3c(F)cc(F)cc3Br)cc2C1 (stereo not drawn),-7.2,x
CCOC(=O)Cc1csc(NC(=O)CSc2nc(N)c3c(C)c(C)sc3n2)n1,32.6*,-14.4
O=C(CSc1nnc(-c2ccccc2O)o1)N1CCc2ccccc2C1,32.1*,-10.1
O=C(NCc1ccco1)c1ccc(S(=O)(=O)c2cccc(S(=O)(=O)N3CCOCC3)c2)cc1,u,-21.4
CCOC(=O)Cc1nnc(NC(=O)COc2ccc(OC)cc2)s1,-0.9,x
